# Test results reported in the supplement of paper PMC9262897, “Low-cost anti-mycobacterial drug discovery using engineered E. coli” (Nature Communications, 2022).
# Where a name gives a salt, the structure may show the parent alone. ± gives the standard deviation of the averaged measurements.
# What was measured:
# Assay in all cases: growth (OD600 after 10 h); higher = more growth (less inhibition)
# [1] = system: E. coli TESEC Alr+ wild-type control; settings: compound 0.1 mM; raw OD600 reference: median of DMSO wells 0.241, cell-free background 0.041
# Experimental: (§1)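 TESEC Mtb Alr E. coli, or the Alr+ wild-type control, in 384-well plates with Prestwick library compounds at 0.1 mM and 1% DMSO, across arabinose induction levels of 1E3 to 1E7 nM. Growth is read as OD600 after 10 h at 37 °C in triplicate biological replicates.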
# [2] = system: E. coli TESEC Mtb Alr; settings: compound 0.1 mM
# Experimental: as §1
# [3] = system: E. coli TESEC Mtb Asd; settings: compound 0.1 mM
# Experimental: (§2)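 TESEC E. coli strains in which the native enzyme is deleted and replaced by arabinose-inducible Mtb Asd, DapB, CysH or TrpD, each grown in its selective medium. Strains were screened against the Prestwick library at 0.1 mM and 1% DMSO in 384-well format at low and high arabinose induction. Growth is read as OD600 after 10 h in triplicate.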
# [4] = system: E. coli TESEC Mtb DapB; settings: compound 0.1 mM
# Experimental: as §2
# [5] = system: E. coli TESEC Alr+ wild-type control; settings: compound 0.1 mM; raw OD600 reference: median of DMSO wells 0.49, cell-free background 0.052
# Experimental: (§3)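 TESEC Mtb Alr E. coli (ΔaraC ΔtolC ΔentC Δalr ΔdadX, arabinose-inducible Mtb Alr) or the Alr+ wild-type control strain, grown in defined M9-fructose medium without D-alanine in 96-well plates with Prestwick library compounds at 0.1 mM and 1% DMSO. Low Alr induction is 0.1 µM arabinose and high induction is 10 mM arabinose.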
# [6] = system: E. coli TESEC Mtb Alr; settings: compound 0.1 mM; remark: listed apart in the source
# Experimental: as §3
# [7] = arabinose 1000 nM, raw OD600 reference: median of DMSO wells 0.294, cell-free background 0.041
# [8] = arabinose 10000 nM, raw OD600 reference: median of DMSO wells 0.264, cell-free background 0.041
# [9] = arabinose 100000 nM, raw OD600 reference: median of DMSO wells 0.201, cell-free background 0.041
# [10] = arabinose 1000000 nM, raw OD600 reference: median of DMSO wells 0.193, cell-free background 0.041
# [11] = arabinose 10000000 nM, raw OD600 reference: median of DMSO wells 0.146, cell-free background 0.041
# [12] = arabinose induction (level): High, raw OD600 reference: median of DMSO wells 0.331, cell-free background 0.041
# [13] = arabinose induction (level): Low, raw OD600 reference: median of DMSO wells 0.417, cell-free background 0.041
# [14] = arabinose induction (level): High, raw OD600 reference: median of DMSO wells […], cell-free background 0.041
# [15] = arabinose induction (level): Low, raw OD600 reference: median of DMSO wells 0.227, cell-free background 0.041
# [16] = arabinose 100 nM, raw OD600 reference: median of DMSO wells 0.413, cell-free background 0.052
# [17] = arabinose 10000000 nM, raw OD600 reference: median of DMSO wells […], cell-free background 0.052
Compound,growth [1],"growth [2, 7]","growth [2, 8]","growth [2, 9]","growth [2, 10]","growth [2, 11]","growth [3, 12]","growth [3, 13]","growth [4, 14]","growth [4, 15]",growth [5],"growth [6, 16]","growth [6, 17]"
CN1CCN(c2c(F)cc3c(=O)c(C(=O)O)cn(CCF)c3c2F)CC1 [Fleroxacin],0.0517 ± 0.002,0.04717 ± 0.00045,0.0416 ± 0.0006,0.0505 ± 0.0014,0.0445 ± 0.00081,0.0554 ± 0.00072,0.0848 ± 0.0081,0.0766 ± 0.014,0.0682 ± 0.001,0.0599 ± 0.003,0.0565 ± 0.002,0.0555 ± 0.0013,0.05217 ± 5.8e-05
CC(C)c1nc(CN(C)C(=O)N[C@H](C(=O)N[C@@H](Cc2ccccc2)C[C@H](O)[C@H](Cc2ccccc2)NC(=O)OCc2cncs2)C(C)C)cs1 [Ritonavir],0.166 ± 0.0093,0.216 ± 0.015,0.221 ± 0.025,0.217 ± 0.012,0.114 ± 0.0092,0.159 ± 0.0028,0.245 ± 0.0089,0.15 ± 0.008,0.192 ± 0.013,0.25 ± 0.0048,0.362 ± 0.01,,
Nc1nc(N)nc(-c2cc(Cl)ccc2Cl)n1 [Irsogladine maleate],0.238 ± 0.0051,0.298 ± 0.013,0.2393 ± 0.0018,0.207 ± 0.011,0.173 ± 0.0041,0.143 ± 0.0066,0.297 ± 0.072,0.406 ± 0.025,0.197 ± 0.019,0.211 ± 0.017,0.589 ± 0.1,0.402 ± 0.0076,0.357 ± 0.0079
N=C(N)N1CCc2ccccc2C1 [Debrisoquin sulfate],0.237 ± 0.0047,0.288 ± 0.013,0.254 ± 0.0074,0.222 ± 0.036,0.174 ± 0.0076,0.147 ± 0.0083,0.373 ± 0.058,0.373 ± 0.027,0.209 ± 0.022,0.22 ± 0.039,0.567 ± 0.039,0.406 ± 0.01,0.334 ± 0.013
CC(C)(Oc1ccc(CCNC(=O)c2ccc(Cl)cc2)cc1)C(=O)O [Bezafibrate],0.249 ± 0.0031,0.296 ± 0.0036,0.237 ± 0.0024,0.208 ± 0.028,0.163 ± 0.0041,0.138 ± 0.0072,0.237 ± 0.074,0.298 ± 0.021,0.184 ± 0.012,0.216 ± 0.013,0.483 ± 0.015,0.43 ± 0.0059,0.322 ± 0.019
c1coc(CNc2ncnc3nc[nH]c23)c1 [6-Furfurylaminopurine],0.252 ± 0.0041,0.29 ± 0.014,0.252 ± 0.0053,0.209 ± 0.027,0.181 ± 0.0069,0.138 ± 0.0046,0.341 ± 0.068,0.43 ± 0.043,0.209 ± 0.011,0.221 ± 0.024,0.44 ± 0.022,0.405 ± 0.0075,0.365 ± 0.0057
O=C(CCCN1CC=C(n2c(=O)[nH]c3ccccc32)CC1)c1ccc(F)cc1 [Droperidol],0.178 ± 0.0085,0.241 ± 0.005,0.225 ± 0.0067,0.175 ± 0.014,0.105 ± 0.0018,0.152 ± 0.0037,0.205 ± 0.056,0.359 ± 0.058,0.184 ± 0.015,0.206 ± 0.029,0.404 ± 0.025,0.409 ± 0.0085,0.276 ± 0.0059
CCCCCCCCNC(C)C(O)c1ccc(SC(C)C)cc1 (centres undefined) [Suloctidil],0.0763 ± 0.037,0.0398 ± 0.0011,0.0405 ± 0.00085,0.0403 ± 0.00044,0.0856 ± 0.078,0.0896 ± 0.085,0.191 ± 0.016,0.162 ± 0.074,0.153 ± 0.023,0.189 ± 0.019,0.0529 ± 0.0091,0.0587 ± 0.0041,0.0516 ± 0.00081
O=C(CCCN1CCN(c2ccccn2)CC1)c1ccc(F)cc1 [Azaperone],0.192 ± 0.0058,0.2624 ± 0.0023,0.294 ± 0.0053,0.164 ± 0.013,0.177 ± 0.0089,0.146 ± 0.0043,0.217 ± 0.017,0.326 ± 0.029,0.194 ± 0.0048,0.264 ± 0.05,0.395 ± 0.0085,0.423 ± 0.0076,0.304 ± 0.01
O=C(O)c1cccnc1 [Niacin],0.28 ± 0.0091,0.346 ± 0.021,0.304 ± 0.0045,0.243 ± 0.0028,0.238 ± 0.0034,0.152 ± 0.0078,0.397 ± 0.019,0.461 ± 0.0099,0.211 ± 0.016,0.238 ± 0.0084,0.522 ± 0.086,0.423 ± 0.028,0.431 ± 0.014
CSc1ccc2c(c1)C(N1CCN(C)CC1)Cc1ccccc1S2 (centres undefined) [Methiothepin maleate],0.0405 ± 0.00044,0.0412 ± 0.0021,0.0394 ± 0.00042,0.04073 ± 0.00025,0.03917 ± 5.8e-05,0.0411 ± 0.0013,0.0562 ± 0.0036,0.0503 ± 0.0057,0.0514 ± 0.00083,0.0485 ± 0.00094,0.04833 ± 0.00021,0.293 ± 0.21,0.0516 ± 0.00053
CC(C(=O)O)c1cccc(Oc2ccccc2)c1 (centres undefined) [Fenoprofen calcium salt dihydrate],0.22 ± 0.0072,0.267 ± 0.013,0.266 ± 0.0086,0.147 ± 0.0054,0.192 ± 0.0067,0.134 ± 0.0015,0.361 ± 0.075,0.322 ± 0.042,0.205 ± 0.01,0.192 ± 0.014,0.489 ± 0.089,0.397 ± 0.009,0.255 ± 0.0093
CN(Cc1cc(Br)cc(Br)c1N)C1CCCCC1 [Bromhexine hydrochloride],0.0422 ± 0.0023,0.0459 ± 0.0083,0.04107 ± 0.00031,0.0454 ± 0.0014,0.0423 ± 0.00059,0.0454 ± 0.00098,0.194 ± 0.028,0.0472 ± 0.0019,0.04827 ± 0.00047,0.0644 ± 0.0038,0.0641 ± 0.0033,0.0619 ± 0.0019,0.0553 ± 0.0034
CO[C@H]1/C=C/O[C@@]2(C)Oc3c(C)c(O)c4c(O)c(c5c(nc6cc(C)ccn65)c4c3C2=O)NC(=O)/C(C)=C\C=C\[C@H](C)[C@H](O)[C@@H](C)[C@@H](O)[C@@H](C)[C@H](OC(C)=O)[C@@H]1C [Rifaximin],0.044 ± 0.0038,0.0438 ± 0.0029,0.0409 ± 0.0005,0.0411 ± 0.00017,0.0418 ± 0.0021,0.0439 ± 0.0024,0.0569 ± 0.001,0.054 ± 0.0016,0.103 ± 0.089,0.0515 ± 0.0028,0.0531 ± 0.00076,0.05527 ± 0.00047,0.0526 ± 0.00044
c1ccc2c(CC3=NCCN3)cccc2c1 [Naphazoline hydrochloride],0.231 ± 0.0088,0.26 ± 0.032,0.268 ± 0.0057,0.191 ± 0.019,0.189 ± 0.0029,0.147 ± 0.0052,0.238 ± 0.042,0.333 ± 0.048,0.184 ± 0.011,0.21 ± 0.016,0.549 ± 0.075,0.41 ± 0.0069,0.323 ± 0.018
CC(=O)Oc1ccc(C(c2ccc(OC(C)=O)cc2)c2ccccn2)cc1 [Bisacodyl],0.202 ± 0.0032,0.245 ± 0.018,0.289 ± 0.016,0.219 ± 0.031,0.201 ± 0.0038,0.168 ± 0.0065,0.354 ± 0.011,0.24 ± 0.028,0.19 ± 0.011,0.2324 ± 0.0015,0.5 ± 0.016,0.39 ± 0.0062,0.39 ± 0.0069
CN(C)CCCN1c2ccccc2CCc2ccc(Cl)cc21 [Clomipramine hydrochloride],0.04137 ± 0.00021,0.03983 ± 0.00015,0.03953 ± 0.00025,0.0451 ± 0.0062,0.04 ± 0.00035,0.0473 ± 0.0044,0.0467 ± 0.00076,0.0482 ± 0.0034,0.0466 ± 0.00055,0.0467 ± 0.00083,0.202 ± 0.26,0.4115 ± 0.0024,0.193 ± 0.066
